Screens deposited in PubChem BioAssay by National Center for Advancing Translational Sciences (NCATS).
ALDH1A1 block – ALDH1A1 (human) enzyme inhibition. P00352. AID 1030. Purified ALDH1A1, NADH fluorescence, propionaldehyde substrate. 7.3% of 220,000 active. Potency, µM (series often up to 75.3 µM), for the others: top-dose activity, negative = inhibition, hits mostly inhibitors; active = well fitted inhibition curve with a large enough effect, not every such curve was filed as active; inconclusive = small, poorly fitted or top-dose-only effect, or another doubt; inactive = no such curve, though single readings can be large or run the other way;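 also: potency is read from the fitted curve at half-maximal effect; plate controls were no enzyme wells and a reference inhibitor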
PNC inhibitor – blocks assembly of the perinucleolar compartment. PC3M PTB-GFP, PNC prevalence imaging, 16 h; hits give low values. activity change (PNC), negative = inhibition, % at 10 µM. 3.1% of 140,000 active;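 active = readout at or below -70, meaning at least 70% loss of cells showing the perinucleolar compartment, a nuclear body marking cancer cells; inconclusive = readout between -30 and a set limit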;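 also: plate controls were DMSO wells for no effect and camptothecin positive control wells for full effect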
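PC3M cells stably expressing PTB-GFP, 750–1000 cells/well, treated 16 h at 37 °C with compound (23 nl of library stock), in duplicate. After paraformaldehyde fixation and Hoechst stain, imaged at 20x; PNC prevalence scored by image analysis.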
HPGD inh – blocks human HPGD enzyme activity; purified HPGD, NADH fluorescence kinetic, PGE2 substrate; P15428; Potency, µM, without a hit: at the top dose activity change, negative = inhibition, actives largely listed as inhibitors; AID 894; 4.3% of 150,000 active; active = well fitted inhibition curve with a large enough effect, not every such curve was filed as active; inconclusive = small, poorly fitted or top-dose-only effect, or another doubt; inactive = no such curve, though single readings can be large or run the other way; also: potency is read from the fitted curve at half-maximal effect; % is scaled to controls: 0 for no effect and ±100 for the full control effect
Target sequence (P15428 whole entry, looked up): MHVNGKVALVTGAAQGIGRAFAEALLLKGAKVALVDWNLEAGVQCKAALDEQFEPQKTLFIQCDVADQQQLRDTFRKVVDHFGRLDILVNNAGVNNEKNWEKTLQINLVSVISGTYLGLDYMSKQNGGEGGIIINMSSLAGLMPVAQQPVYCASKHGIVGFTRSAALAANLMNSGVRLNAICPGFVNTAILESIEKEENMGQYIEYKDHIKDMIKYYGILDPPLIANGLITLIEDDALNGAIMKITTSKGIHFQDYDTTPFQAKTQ
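NADH formation kinetics: reaction with 30 uM PGE2 and 1 mM NAD+ (final), 20 nM enzyme, Tris-HCl pH 8 with Tween 20, after 15 min compound preincubation at room temperature. Fluorescence change, last versus first of five reads.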
HTT aggregate – reduces HttQ103-GFP aggregates in PC12 cells; 1.1% of 220,000 active; PC12 HttQ103-GFP aggregates, Acumen cytometry, 40 h; AID 1688; Potency, µM (highest dose often 46.1 µM), for inactives: at the highest dose activity change, negative = inhibition, usual class: inhibitors; also: potency is read from the fitted curve at half-maximal effect; % is scaled to controls: 0 for no effect and ±100 for the full control effect; nearly all actives have a fitted effect of over 60% in size
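Ecdysone-promoter PC12 model expressing HTT exon 1 Q103 fused to GFP, induced by tebufenozide at 100 nM final. Compounds titrated; aggregates sized 1–25 µm scored on a 488 nm laser cytometer.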
GoLoco inh red – inhibitors of human Gai1-RGS12 GoLoco interaction (red fluorophore); P63096; Gai1:RGS12 GoLoco peptide FP, rhodamine, 10 min; Potency, µM (highest dose often 61.6 µM), inactives show top-dose activity, negative = inhibition, usual class: inhibitors; 0.44% of 230,000 active; AID 880; active = well fitted inhibition curve with a large enough effect, not every such curve was filed as active; inactive = no such curve, though single readings can be large or run the other way; also: potency is read from the fitted curve at half-maximal effect; % is scaled to controls: 0 for no effect and ±100 for the full control effect; nearly all actives have a fitted effect of over 30% in size
Target sequence (P63096 whole entry, looked up): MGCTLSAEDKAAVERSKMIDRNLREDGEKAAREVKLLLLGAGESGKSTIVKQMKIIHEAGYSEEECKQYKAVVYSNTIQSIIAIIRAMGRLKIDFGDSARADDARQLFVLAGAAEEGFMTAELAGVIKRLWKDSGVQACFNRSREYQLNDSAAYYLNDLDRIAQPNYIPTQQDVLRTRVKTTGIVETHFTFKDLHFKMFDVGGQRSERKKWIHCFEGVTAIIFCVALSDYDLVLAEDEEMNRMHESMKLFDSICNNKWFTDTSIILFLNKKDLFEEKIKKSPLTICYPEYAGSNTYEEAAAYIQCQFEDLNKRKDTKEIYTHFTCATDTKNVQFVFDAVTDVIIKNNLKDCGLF
HTT ATP protect – Huntington cell model cytoprotection by ATP luminescence; PC12 HTT-Q103 induced, cytoprotection, ATP luminescence, 40 h; Potency, µM (doses to about 56.4 µM), for the others: cytoprotection (ATP increase), most hits filed as activators; 0.14% of 230,000 active; also: potency is read from the fitted curve at half-maximal effect; % of control where 0% means no effect; nearly all actives have a fitted effect of over 45% in size
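Stable PC12 Q103-GFP cells in serum-supplemented, phenol red-free DMEM; induction by tebufenozide at 100 nM final; compound dose series; cell viability quantified luminescently from ATP.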
Active calls of the source: *; ? = inconclusive; nt = not tested or not shown; ! = not confirmed by another sample; [ ] = another dose, or the depositor's remark. Shown are actives, neighbours in structure and some others; about 11% of the full set was active somewhere. Unless noted, calls follow the shape of the dose curve; as a rule, active = well fitted curve in the direction sought with a large enough effect; inconclusive = small, poorly fitted or top-dose-only effect, or another doubt; inactive = no such curve, though single readings can be large; an effect the other way counts as inactive or inconclusive.

SMILES	ALDH1A1 block	PNC inhibitor	HPGD inh	HTT aggregate	GoLoco inh red	HTT ATP protect
CN=C1SC(C(=O)Nc2ccccc2Cl)CC(=O)N1c1ccc(OC(F)(F)Cl)cc1 (stereo not drawn)	3.5%	nt	nt	-8.3%	-2.4%	?
CCCCC/C=N\NC(=O)Cc1ccc([N+](=O)[O-])cc1	10.8%	-94.6*	-7.6%	-15.2%	3.1%	3.2%[10 µM]
Cc1ccccc1C(=O)Nc1sc(C)c(C)c1C(=O)c1ccccc1	?	16.7	31.6µM*	13.6%	-14.4%	-1.5%
O=[N+]([O-])c1ccc(OCc2nnc(-c3ccccc3)o2)cc1	6.5%	nt	nt	-13.0%	2.2%	-23.8%
COc1cc(NC(=O)c2ccccc2Cl)c(OC)cc1NC(=O)CN1CCOCC1	-8.2%	-89.9*	-7.5%	13.4%	4.0%	-10.8%
CO[C@H]1COC(=O)[C@@H](C)COC(=O)[C@@H](Cc2ccccc2)NC(=O)C/C=C\[C@H]1C	3.8%[13.5 µM]	nt	nt	nt	nt	2.4%[10 µM]
S=c1[nH]nc(-c2cccc(Cl)c2)n1Cc1ccccc1	?	55.6	17.8µM*	?	0.3%	15.6%[10 µM]
Nc1nccs1	-3.8%	nt	-5.4%	6.0%	0.6%	?
CC(=O)Nc1ccc(NC(=O)c2ccco2)cc1	-1.5%	?	-12.2%	-6.6%	3.8%	-32.5%
CC(C)(C)NC(=O)NC(=O)COC(=O)c1ccc2c(c1)S(=O)(=O)N=C1CCCCCN12	?	?	-12.0%	-17.3%	5.3%	-11.3%[10 µM]
Cn1cc(C(=O)c2ccc(Cl)cc2Cl)cc1C(=O)N/N=C(\N)COc1ccc(Cl)cc1	nt	nt	nt	-15.0%[9.22 µM]	7.4%	-13.5%[10 µM]
C(#Cc1ccccc1)C[N+]1(CC#Cc2ccccc2)CCCCC1	-6.9%	nt	nt	-31.1%[9.22 µM]	21.6%	-44.2%[10 µM]
O=C(CSc1nnnn1C1CCCCC1)N1CCN(C(=O)c2ccco2)CC1	?	nt	nt	?	18.1%	-69.4%[10 µM]
O=C(O)c1cc(=O)[nH]c(=S)[nH]1	-1.6%[13.5 µM]	nt	-4.3%	nt	-3.3%[14.2 µM]	-3.9%[10 µM]
COc1cccc([C@@H]2Oc3ccc(Br)cc3C[C@H]2OC(=O)N[C@H](C)C2CCCCC2)c1	4.2%	nt	-10.4%	nt	1.4%	-44.4%
O=C(Cc1cn2ccsc2n1)NCc1ccccc1	?	?	?	11.0%	-5.7%	-12.3%[10 µM]
Cc1ccc(/C=C/C(=O)NCc2cccs2)cc1	?	-15.6	14.1µM*	8.2%	4.1%	-29.9%[10 µM]
Cc1cc(N2CCN(c3nnnn3-c3ccccc3)CC2)n2ncnc2n1	22.4µM*	?	-5.6%	-12.9%	10.1%	5.2%
CCOC1(/N=C(\C)NS(=O)(=O)c2ccc(Cl)cc2)C(C)=CC(=O)C=C1C	4.2%	nt	nt	7.8%	-10.6%	-2.5%
COC(=O)C(Cc1ccccc1)P(=O)(c1ccccc1)c1ccccc1 (stereo not drawn)	0.3%	29.7	-6.2%	-8.0%	2.4%	nt
Cc1c(NC(=O)C2CCCO2)cccc1[N+](=O)[O-] (stereo not drawn)	-0.4%	-85.1*	-3.2%	8.5%	10.9%	-22.3%[10 µM]
O=C(CCl)Nc1cn(-c2ccccc2)nc1-c1ccccc1	14.1µM*	nt	nt	22.4µM*	-8.4%	-192.2%
O=C(O)c1cc(-c2ccco2)nc2ccc(Br)cc12	3.98µM*!	?	?	-18.1%	-10.7%	1.5%[1.9 µM]
O=C(Nc1ccc(S(=O)(=O)NCC2CCCO2)cc1)c1ccc(Cl)cc1[N+](=O)[O-] (stereo not drawn)	6.4%	nt	nt	-11.2%	-2.1%	-3.8%[10 µM]
Cc1cc(=S)[nH]c2ccccc12	?	15.5	14.1µM*	9.5%	3.3%	12.0%
SMILES	ALDH1A1 block	PNC inhibitor	HPGD inh	HTT aggregate	GoLoco inh red	HTT ATP protect
CCN(CCNC(=O)C1CCN(S(=O)(=O)c2cccc3cccnc23)CC1)c1ccccc1	39.8µM*	-25.1	-18.0%	-3.2%	-50.0%	0.2%
O=C(O)CSc1ccc([N+](=O)[O-])cc1[N+](=O)[O-]	0.3%[13.5 µM]	nt	-5.9%	nt	6.7%[14.2 µM]	2.9%[10 µM]
Cc1ccc(C)c(Nc2ncccc2C(=O)NCc2cccs2)c1	-9.5%	-18.7	25.1µM*	-4.5%	3.7%	-9.6%[10 µM]
CCC(=O)n1nc(-c2ccc(Cl)cc2)nc1NCc1ccccc1	6.2%	14.2	-0.2%	-14.6%	5.5%	-63.8%
O=C(NC(=S)Nc1ccc(S(=O)(=O)N2CCCCCC2)cc1)c1cccs1	12.6µM*	?	-15.2%	9.9%	-9.2%	14.8%[10 µM]
CCOc1ccc(NC(=O)Nc2cc(OCC(F)(F)F)cc(OCC(F)(F)F)c2)cc1	-2.9%	70.6	-14.9%	-6.2%	-2.8%	6.6%[10 µM]
O=C(Nc1ccc(Cl)cc1)N1CCCN(Cc2ccc(F)cc2)C1	3.7%	-15.4	25.1µM*	-15.9%	-9.4%	-52.7%
CCN1CCN(C(=S)NCC2CCCO2)CC1 (stereo not drawn)	0.501µM*	nt	nt	-0.1%	0.5%	-27.3%
OC1(c2ccc3c(c2)OCO3)CCN(Cc2ccc(F)cc2)CC1	nt	nt	nt	-18.8%[9.22 µM]	-0.6%	2.2%[10 µM]
O=C(c1ccco1)N1CCN(C(=O)N2c3ccccc3Sc3ccccc32)CC1	?	-89.2*	-11.5%	-2.9%	4.7%	-87.6%
CCCn1c(C)nc2c(NCCO)nc(C)nc21	0.9%	nt	-4.4%	nt	1.7%	9.9%
COc1cc(OC)cc(C(=O)N2CCN(Cc3ccccc3C(F)(F)F)CC2)c1	14.1µM*	?	nt	7.9%	nt	11.3%
CC[C@H]1C2=C3C(CC[C@H]4C(OC)OC[C@](C)([C@@H]34)N(C(=O)OC(C)(C)C)C2)C(CO)C1CO (stereo partly drawn)	-6.4%	nt	-3.1%	nt	4.1%	-33.4%
CCOc1ccc(C=Nc2cccc3ncccc23)cc1	17.8µM*	nt	nt	-19.0%	-0.4%	4.5%
CCOC(=O)c1c(-c2ccc(C)cc2)csc1NC(=O)C1CCCO1 (stereo not drawn)	?	-25.8	-16.3%	-17.0%	14.0%	8.8%[0.074 µM]
CCc1nc(Nc2ccc3c(c2)OCCO3)c2oc3ccccc3c2n1	25.1µM*	28.0	-22.2%	-4.1%[9.22 µM]	-12.3%	-10.0%
COc1cccc(-c2nc(=S)c3c(n2Cc2ccco2)CCCC3)c1	?	?	-7.4%	10.5%	14.9%	-18.1%
CNC(=S)N/N=C(\C)c1ccc(C)c(C)c1	?	21.7	-17.3%	13.2%	3.7%	nt
Cc1sc(NC(=O)c2ccc(F)cc2)c(CN2CCCCCC2)c1C	10µM*	?	-25.0%	-15.3%	69.6%	14.6%[10 µM]
